Screening data (PubChem BioAssay)
Most compounds without a hit are left out; they make up all but 4.6% or so of the library.
NALP3 yeast inh = inhibitors of NALP3 inflammasome in yeast. AID 2825. inhibition, % at 10 µM. Yeast reconstituted NLRP3/ASC/caspase-1, beta-gal luminescence, 24 h. 0.39% of 330,000 active;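 active = inhibition of 50% or more; inactive = inhibition below 50%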;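 also: plate controls were induced DMSO wells for no effect and uninduced yeast grown without galactose for full effect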
tim23-1 inh = growth inhibitors of tim23-1 mutant yeast | S. cerevisiae tim23-1 growth, BacTiter-Glo luminescence, 24 h | 1.3% of 330,000 active | AID 463212 | inhibition, % at 20 µM;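 active = growth inhibition of the mutant yeast at or above 50%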;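 also: temperature-sensitive mutant grown at 25 °C; plate controls were DMSO-treated mutant yeast for no effect and medium wells lacking yeast for full effect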
PfHsp90 yeast 2 = inhibits growth of yeast expressing Plasmodium falciparum Hsp90 | S. cerevisiae expressing PfHsp90, BacTiter-Glo ATP, 48 h; yeast lacking PDR1 and PDR3 efflux regulators | inhibition, % at 9.4 µM | 0.32% of 310,000 active;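 active = every replicate shows inhibition above about 80%, whatever the replicate mean, limit read from the data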;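 also: 0% = DMSO neutral controls and 100% = 20 µM radicicol positive controls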
TIM10 inh = inhibits growth of TIM10 yeast strain; inhibition, % at 10 µM; S. cerevisiae TIM10 strain growth, BacTiter-Glo luminescence, 24 h; 1.4% of 330,000 active; AID 463195;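 active = inhibition of 40% or more at the single tested concentration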;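 also: wild-type TIM10 isogenic control strain grown at permissive 25 °C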
tim10-1 inh = tim10-1 yeast growth inhibition; S. cerevisiae tim10-1 ts strain growth, BacTiter-Glo, 24 h; inhibition, % at 20 µM; 2.2% of 330,000 active; AID 463190;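 active = inhibition of at least 40%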;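 also: mutant grown at 25 °C; 0% = DMSO wells with yeast and 100% = wells holding no yeast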
SKKanGAS inh = inhibitors of SKKanGAS S. pyogenes growth in kanamycin (SK-promoter or general growth effect) | BacTiter-Glo, 6 h | inhibition, % at 7.5 µM | 1.3% of 300,000 active | AID 1662;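 active = mean replicate score, as percent of positive control median, at least 50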;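 also: strain carries kanamycin resistance gene driven by streptokinase promoter and grows in 40 µg/ml kanamycin; loss of luminescence reflects streptokinase promoter inhibition or plain growth inhibition; 0% = median of DMSO wells and 100% = positive control at its reference dose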
NALP3 yeast conf = confirmation of NALP3 inhibitors in yeast; yeast expressing human NALP3, luminescence; shares compounds with NALP3 yeast inh; inhibition, % at 10 µM; 81% of 1,300 active; in the data active = inhibition above about 48%
Casp1-ASC yeast = counter-screen for NALP3 inhibitors: yeast caspase-1-ASC. yeast expressing Caspase-1-ASC, luminescence counter screen. 66% of 1,000 active. shares compounds with NALP3 yeast inh. inhibition, % at 10 µM
NALP3 retest = retest-confirmed inhibitor of NALP3 in yeast. shares compounds with NALP3 yeast inh. yeast expressing human NALP3, luminescence read-out. inhibition, % at 10 µM. 53% of 1,000 active. AID 488794
The depositor's hits bear a star; ? = inconclusive; · = not tested or not shown. Rule as the data show it, unless noted: active = inhibition above about 50%; inactive = the rest.

SMILES	NALP3 yeast inh	tim23-1 inh	PfHsp90 yeast 2	TIM10 inh	tim10-1 inh	SKKanGAS inh	NALP3 yeast conf	Casp1-ASC yeast	NALP3 retest
CC(C)OC(=O)c1sc2nc(-c3ccccc3)ccc2c1N	25	19	-28	-1	34	-11	·	·	·
Cc1ccccc1CN1CCSc2sccc2C1=O	58*	14	55	16	1	-3	37	37	38
COCc1ccc(-c2c(-c3ccccc3OC)sc3cc4c(cc23)OCO4)cc1	-7	13	-15	3	14	·	·	·	·
Clc1cc2nc3ccccn3c2cc1Cl	67*	30	11	17	12	8	30	·	·
CC(C)(C)c1ccc(C(=O)NC(=S)N2CCCC2)cc1	63*	31	16	8	10	-5	49*	80*	71*
CCCN(CC(=O)Nc1ccccc1C)C(=O)c1ccc2ccccc2n1	16	12	-2	-7	19	-6	·	·	·
CC(C)(C)C(=O)Nc1ccc(N=Nc2ccccc2)cc1	53*	7	13	25	17	5	65*	50	39
CC1=NN(c2ccccc2)C(=O)/C1=C/c1cccc(C)c1	6	35	24	20	14	3	·	·	·
O=C(CSc1nc(COc2ccccc2)nc2ccccc12)NC1CCCC1	71*	17	18	-8	12	0	40	67*	56*
C=CCc1c(C)nc(C)nc1N/N=C/c1ccccc1O	55*	38	51	35	13	-5	57*	38	55*
CCOc1ncnc2c1[nH]c1ccccc12	61*	28	-6	23	-58	4	82*	·	·
CCSc1oc(-c2ccco2)nc1S(=O)(=O)c1ccc(C)cc1	52*	25	19	-13	-4	-2	50*	50*	46
O=C(COC(=O)c1cc2ccccc2cc1O)NC(=O)NCc1ccco1	13	2	0	7	4	15	·	·	·
O=C(c1ccccc1)n1ccc(-c2cnc(-c3ccccc3)s2)n1	62*	10	-12	0	-10	4	60*	25	10
O=C(Cc1cccc(Cl)c1)Nc1ccc(Br)cc1	54*	22	24	6	1	2	39	57*	48
COc1cc(NC(=O)c2ccc([N+](=O)[O-])cc2)c(OC)cc1NC(=O)CC(C)C	21	-6	-33	-8	2	-1	·	·	·
O=C(Oc1coc(CSc2ncccn2)cc1=O)c1ccco1	-2	16	2	29	22	11	·	·	·
COc1cc(/C=N/NC(=O)c2cc(-c3cccc(OC(C)C)c3)nc3ccccc23)ccc1O	14	18	-44	5	18	25	·	·	·
COc1ccc(-n2c(-c3ccc(Cl)cc3)c[nH]c2=S)cc1	57*	19	-4	-4	23	1	80*	51*	38
CC(C)OC(=O)Cc1nc2sc(-c3ccccc3)cc2c(=O)[nH]1	24	33	-6	10	36	22	·	·	·
Cc1ccccc1OCC(=O)OC(C)C(=O)NC1CCCC1 (centres undefined)	19	12	22	-4	8	·	·	·	·
Cc1cc(NC(=O)COC(=O)C2=NN(c3ccccc3)C(=O)CC2)c([N+](=O)[O-])cc1C	-1	19	10	3	10	·	·	·	·
Cc1cc(C)cc(C(=O)Nc2nc3ccccc3[nH]2)c1	52*	47	-16	13	11	?	52*	61*	47
CCOc1ccc(NC(=O)c2csc3c2CCCC3)cc1	52*	16	1	-9	14	-13	46	·	·
CCCNc1nc(C)cc(-c2cc(C(=O)NC3CCCC3)on2)n1	63*	19	-1	-4	-11	-5	81*	51*	34
CC(C)(C)N(Cc1ccccc1)C(=O)COC(=O)/C=C/c1ccc2c(c1)OCO2	13	3	2	7	8	·	·	·	·
O=C(COC(=O)CNC(=O)c1cccs1)Nc1ccc(C(F)(F)F)cc1[N+](=O)[O-]	-2	15	·	-10	-1	-1	·	·	·
